For 37 molecules, growth inhibition and condensed nuclei results are on record in PubChem BioAssay AID771 (SRMLSC, 2007).

A short description of this test: HT29 colon tumor cell growth inhibition, primary screen, imaging, high content imaging, 48 h, CellTiter-Glo (AID 771).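 As to condensed nuclei: condensed means Hoechst nuclear area under control median minus 1.5 SD.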 The note with it: HCS imaging cell count, at 10 µM, stronger effect = higher value; for condensed nuclei: measured here: percent cells with condensed nuclei. On the technique in general: In ATP-based viability assays light output follows the ATP content of the culture.

Setting [1] is: measured here: ATP CellTiter-Glo viability inhibition.

About 55 (2%) of roughly 3,300 compounds were called active. The sample holds actives, similar compounds and a random draw of the others, so the mix is not that of the screen.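 The calls were made as follows: active = growth inhibition above 90%, meaning viable cell count by imaging cut by more than 90% versus vehicle controls; inactive = growth inhibition below 90%.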

Take `C=CCN(C(=O)CCC(=O)O)C1CC(=O)N(c2ccc(OC)cc2)C1=O` (centres undefined): the growth inhibition is -35.5% (inactive) and the condensed nuclei turned out to be 1.95%. The growth inhibition under setting [1] was found to be -24.9%.

On to `COC(=O)c1cccc(Nc2cc(C)nc(-c3ccccc3O)n2)c1`, for which the growth inhibition is 91.6% (active) and the condensed nuclei stood at 8.33%. Under setting [1], the growth inhibition was determined as 77.4%.

On to `CCCc1cc(NCCCCO)n2c(nc3ccccc32)c1C#N`, for which the growth inhibition was 41.5% (inactive) and the condensed nuclei was determined as 2.71%. Besides, under setting [1], the growth inhibition amounted to 6.57%.

In the case of `CC(=O)c1ccc(O)c(CO)c1`, the growth inhibition was -13.1% (inactive) and the condensed nuclei came out at 2.86%. For the same molecule, under setting [1], the growth inhibition worked out at -11.8%.

`CCCCC(=O)NC(Nc1ccc(C)cn1)(C(=O)OCC)C(F)(F)F` (centres undefined): the growth inhibition is -56.4% (inactive) and the condensed nuclei was found to be 2.76%. The growth inhibition under setting [1] turned out to be -18.7%.

For the molecule `COC(=O)C1CCN(c2nc3ccccc3nc2C(C#N)C(=O)NCCc2ccccc2)CC1` (centres undefined), the growth inhibition was 30% (inactive) and the condensed nuclei turned out to be 3.61%. Further, under setting [1], the growth inhibition stood at 5.48%.

Turning to `N#CC12CCCCC1CC1CCCCC1(C#N)N2Cc1cccnc1` (centres undefined), the growth inhibition was 20.9% (inactive) and the condensed nuclei is 2.55%. In addition, under setting [1], the growth inhibition stood at -2.93%.

Take `COc1ccc(-n2ncc3c(Nc4cccc(C)c4)ncnc32)cc1`: the growth inhibition is 30.6% (inactive) and the condensed nuclei amounted to 3.63%. Further, the growth inhibition under setting [1] is -2.53%.

Turning to `CCCc1nnc(SCc2ccc(OCC)cc2)n1N`, the growth inhibition is 34.1% (inactive) and the condensed nuclei came to 1.98%. Under setting [1], the growth inhibition was 0.5%.

Turning to `N=c1c2c(-c3ccccc3)c(-c3ccccc3)n(Cc3ccccc3)c2ncn1CCCn1ccnc1`, the growth inhibition is 99.7% (active) and the condensed nuclei came out at 41.1%. Besides, the growth inhibition under setting [1] is 97.2%.

For the molecule `COC(=O)c1[nH]c2cc(OC)ccc2c1NC(=O)CN1CCC(C(N)=O)CC1`, the growth inhibition is 49.4% (inactive) and the condensed nuclei worked out at 2.82%. The growth inhibition under setting [1] was found to be -5.92%.

For `O=c1/c(=C/c2ccccn2)sc2n1CN(c1ccccc1)CN=2`, the growth inhibition is 1.6% (inactive) and the condensed nuclei came to 16.2%. Moreover, the growth inhibition under setting [1] was determined as 3.13%.

On to `O=C1[C@@H]2[C@H](C(=O)N1O)[C@H]1C=C[C@@H]2C1`, for which the growth inhibition is 1.8% (inactive) and the condensed nuclei was found to be 1.79%. The growth inhibition under setting [1] was -19.1%.

On to `CC1(C)Cc2c(c(-c3ccccc3)[nH]c(=O)c2C#N)CS1`, for which the growth inhibition was 40.9% (inactive) and the condensed nuclei worked out at 3.57%. The growth inhibition under setting [1] came out at 27.6%.

Turning to `CCCCOc1cccc(-c2nnc(N)s2)c1`, the growth inhibition was 2.4% (inactive) and the condensed nuclei amounted to 3.96%. Further, the growth inhibition under setting [1] was -0.17%.

For `Cc1cccc(OCC(=O)N2CCC(N3CCOCC3)CC2)c1`, the growth inhibition was -31.7% (inactive) and the condensed nuclei was found to be 0.89%. Besides, the growth inhibition under setting [1] was -31.1%.

Take `COc1cccc(C(=O)NCC(=O)n2nc(C)cc2C)c1`: the growth inhibition was -2.19% (inactive) and the condensed nuclei was found to be 2.14%. Also, under setting [1], the growth inhibition stood at -15.9%.

On to `CCN1CCc2c(C#N)c(NCc3ccccc3)nc(NCCO)c2C1`, for which the growth inhibition was -5.72% (inactive) and the condensed nuclei was 1.53%. Under setting [1], the growth inhibition was 1.65%.

As to `CC(=N\O)/C(CN(C)C)=N/O`, the growth inhibition was 19.1% (inactive) and the condensed nuclei was 2.85%. The growth inhibition under setting [1] is 5.48%.

For `CCCc1nnc(NC(=O)c2c(O)c3c([nH]c2=O)CCCC3)s1`, the growth inhibition was -9.28% (inactive) and the condensed nuclei was 7.28%. Besides, the growth inhibition under setting [1] amounted to -32.6%.

Consider `CCOC(=O)C1=C(c2ccccc2)NC(SCC(=O)Nc2ccccc2C)=C(C#N)C1c1ccco1` (centres undefined), for which the growth inhibition is 91% (active) and the condensed nuclei amounted to 11%. The growth inhibition under setting [1] amounted to 75.3%.

Regarding `CSc1nc2sc3c(c2c(=O)[nH]1)CCC(C)C3` (centres undefined), the growth inhibition was 25.4% (inactive) and the condensed nuclei came to 2.48%. Under setting [1], the growth inhibition was 10.4%.

For `CCN(CC)CCOC(=O)C1(c2ccc(OC)c(OC)c2)CCCC1`, the growth inhibition was -76.7% (inactive) and the condensed nuclei came out at 1.64%. For the same molecule, the growth inhibition under setting [1] is -5.14%.

In the case of `COCc1cc(=O)[nH]c(Nc2nc3ccc(C)cc3o2)n1`, the growth inhibition is 93% (active) and the condensed nuclei is 0%. Further, the growth inhibition under setting [1] came out at 69.7%.

Consider `CCN(CC)CCNc1ncnc2c1[nH]c1ccc(OC)cc12`, for which the growth inhibition was 68.1% (inactive) and the condensed nuclei is 4.62%. The growth inhibition under setting [1] is 44%.

For `N#Cc1c(NCCN)nc(NCc2ccccc2)c2c1CCN(Cc1ccccc1)C2`, the growth inhibition was 93.1% (active) and the condensed nuclei came to 30.8%. Further, the growth inhibition under setting [1] was found to be 87.7%.

On to `Cn1c(=O)c2c3c(sc2n2c(SCC(=O)c4ccc(Cl)cc4)nnc12)COC(C)(C)C3`, for which the growth inhibition was -42.1% (inactive) and the condensed nuclei amounted to 0.75%. For the same molecule, the growth inhibition under setting [1] was -20.9%.

As to `CN=C1c2cc3c(Br)c(OC)ccc3n2CCN1C`, the growth inhibition is 13.5% (inactive) and the condensed nuclei was 1.37%. In addition, under setting [1], the growth inhibition was determined as 20.4%.

On to `O=C(O)c1ccc(COCC(F)(F)C(F)F)o1`, for which the growth inhibition is -17.7% (inactive) and the condensed nuclei is 3.29%. For the same molecule, the growth inhibition under setting [1] amounted to -10.2%.

For `CCOc1c(C)cc2[nH]c(CCC(=O)O)nc2c1C`, the growth inhibition is 26.2% (inactive) and the condensed nuclei was found to be 2.92%. Besides, the growth inhibition under setting [1] was found to be 7.89%.

In the case of `CN(C)S(=O)(=O)Nc1ccc(NS(=O)(=O)N(C)C)c(S(=O)(=O)c2ccccc2)c1`, the growth inhibition is 17.4% (inactive) and the condensed nuclei was determined as 2.1%. Besides, under setting [1], the growth inhibition is -14.5%.

Consider `O=C(CCN1CCc2ccccc2CC1)c1ccc2c(c1)OCCO2`, for which the growth inhibition is 18.3% (inactive) and the condensed nuclei is 1.32%. Under setting [1], the growth inhibition is 14.1%.

For the molecule `C[C@]12CC[C@@H]3c4ccc(OC(=O)c5ccccc5)cc4CC[C@H]3[C@@H]1CC[C@@H]2O`, the growth inhibition is 90.5% (active) and the condensed nuclei is 22.1%.

For the molecule `CN(C)CC(O)COc1ccc(C(C)(C)c2ccc(OCC(O)CN(C)C)cc2)cc1` (centres undefined), the growth inhibition was 99.1% (active) and the condensed nuclei is 29.1%. Moreover, the growth inhibition under setting [1] was determined as 95.7%.

Consider `CN(C)CCCN1c2ccccc2CCc2ccc(Cl)cc21`, for which the growth inhibition was 89.6% (inactive) and the condensed nuclei turned out to be 39.3%.

With `CN1CCN(CCC(=O)N2c3ccccc3Sc3ccc(Cl)cc32)CC1`, the growth inhibition is 55.5% (inactive) and the condensed nuclei amounted to 2.4%. Under setting [1], the growth inhibition was -11.6%.

As for `Clc1ccc(-n2ncc3c(NCc4ccccn4)ncnc32)cc1`, the growth inhibition is 38.1% (inactive) and the condensed nuclei is 3.3%. Moreover, the growth inhibition under setting [1] worked out at 0.14%.
